# In the OligoGym collection:
# Target: SQRDL
# Assay: pooled miR-30 sensor sort-seq; sequence = guide strand
# Details: shRNA
# Further: reference of the scale not given here.
row,Sequence,sensor-assay potency score (higher = more potent)
1,TTAACTGAATAATTCGACCCTA,0.0839
2,ATAGGTTCCAAGTCCTTCGTGC,0.618
3,TTCTTTATCCACATCCACCCAA,-0.645
4,TTTGGCACCAGCACCCACCAGT,-0.354
5,TTTCATATGAAATCACTTGGGT,0.204
6,TAACTGAATAATTCGACCCTAT,-0.071
7,TTTCTTGTAGTTAACAGTGAGG,-0.847
8,TTGTCCTATCAAGTATTCCTGA,-0.574
9,TTTAATCTTCTCATAGTCCAGC,0.0208
10,AATCTTCTCATAGTCCAGCTGG,-0.573
11,ATAATTACAGAAATTGTCCTAT,0.475

# Target: SRCAP
# Assay: as above
# Details: shRNA
row,Sequence,sensor-assay potency score (higher = more potent)
1,TATAGTATCCTCTTCATCCTCC,0.687
2,TTTATCTCCAACACCTGAGGGG,0.481
3,TAGAGGACACAGGACTAGCAAG,-1.62
4,TTCACCACCACCACTGTCCGGC,0.285
5,TTGCTTGAATTGCACCACCTTC,-1.29
6,AACTCTAGTAGATCCATCCAGG,-0.807
7,TTGTTCTTCAACTTCAATCGTT,0.0088
8,TTCCACTTGCTCTTCTGCCTGT,0.497
9,TAGACCTTCATTATACTCTTGG,0.352
10,TCAACATCCACCTTAACTCGGC,0.0488
11,TTAATGACAATGTCTGAGTTGG,0.105
12,TGTTCTTCAACTTCAATCGTTT,-0.243
